# According to PubChem BioAssay (NCI):
# Values joined by “and” are separate entries in the source; they are usually repeats but may differ in a detail not shown here. Equal values may be shown once. This is part of a sample that, as a whole, favours compounds with a hit. Of some 79,000 tested, about 15% had one in any assay. A number with no mark means an inactive call. Active and inactive are the calls of the source. Cut-off read from the data, not from the text of the source: active = growth inhibition above about 70%; inactive = the rest.
# Experiment: NCI Yeast Anticancer Drug Screen. Data for the bub3 strain (AID 167)
# Details: S. cerevisiae bub3 mutant strain, at 50.0 µM (retest, dose inferred, filed as 5.0), stronger effect = higher value
# How it was run: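 Screening used yeast with an engineered genetic alteration affecting cell cycle control. Compound-exposed cultures were compared with vehicle cultures, and reduced growth was taken as inhibition.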
row,Structure (SMILES),growth inhibition
1,O=C1/C(=C/c2ccccc2)CCCC1CN1CCCCC1 (configuration not stated),83% (active)
2,C#CCN(Cc1ccc2nc(N)[nH]c(=O)c2c1)c1ccc(C(=O)NC(CCC(=O)O)C(=O)O)cc1 (configuration not stated),71% (active) and 96% (active)
3,CCOC1(c2cccc([N+](=O)[O-])c2)c2ccccc2Oc2ccccc21,77% (active)
4,O=C(O)CNC(=S)Nc1ccccc1,85% (active)
5,N/C(=N/N=C/c1cc(Br)cc(Br)c1O)NO,99% (active)
6,C[Si](C)(C)/C=C/CCNC(C#N)c1ccccc1 (configuration not stated),95% (active)
7,CCCCCCCCCCCCCCCCOP(=O)(O)OCC(N)C(=O)O (configuration not stated),99% (active)
8,CC1=C(C(=O)NCc2ccccc2)C(c2ccccc2)C(C(=O)NCc2ccccc2)=C(C)N1,84% (active)
9,O=[N+]([O-])c1cc(S(=O)(=O)Nc2ccccc2)ccc1Nc1ccccc1,86% (active)
10,CCOC(=O)C(Br)C(Br)c1ccccc1Cl (configuration not stated),99% (active)
11,CCOC(=O)C1=C(C)NC(C)=C(C(=O)OCCNC(=O)c2ccc(N=[N+]=[N-])cc2)C1c1ccccc1C(F)(F)F (configuration not stated),29%
12,Cc1cc(C)c(NC(=S)NC(=O)c2ccccc2)cc1C,79% (active)
13,CNCCCNc1c2ccccc2nc2cccc([N+](=O)[O-])c12,96% (active)
14,COc1c(O)c(C=O)c(Br)c(C=O)c1O,98% (active)
15,Cc1c(C)c(C)c(CSC(=N)N)c(C)c1C,99% (active)
16,O=C(CSC(=S)N1CCCCC1)Nc1nc2c(s1)CCCC2,92% (active)
17,CNC(=O)OCc1c(COC(=O)NC)c(-c2ccc(Cl)cc2)n2c1CCC2,33%
